Most compounds without a hit are left out; they make up all but 4% or so of the library.
EWS-Fli block – inhibitors of EWS/Fli oncoprotein transcriptional activity | A673 NR0B1-luciferase reporter, viability-normalised | inhibition, % at 12.6 µM | 350,000 tested, 0.67% active;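 active means mean inhibition of at least 50% after viability correction, with every replicate also passing that limit; inconclusive means mean reaches 50% but only one of two replicates passes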;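 further: firefly luciferase signal divided by Alamar Blue viability fluorescence both relative to DMSO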
PAX8 inh HTS – inhibitors of PAX8 transcriptional activity in RMG-I cells; AID 652154; inhibition, % at 12.6 µM; 360,000 tested, 1.2% active; RMG-I TPO-luciferase reporter, SteadyGlo, 24 h;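 active means mean replicate inhibition at least 60% with every replicate also reaching 60%; inconclusive means only one of the two criteria is met; inactive means mean below 60% and not all replicates reaching 60%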;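 further: luciferase light reporting Pax8 driven TPO promoter activity; plate controls were median of neutral control wells for no effect and mitoxantrone controls for full effect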
esBAF inh – blocks esBAF chromatin remodeling in mouse ES cells; 350,000 tested, 2% active; reporter increase, % at 12.5 µM; Bmi1-luciferase knock-in reporter, 24 h; 100% = twice the neutral-well signal; in the data active means activation above about 40%; inconclusive means no clear call, values can overlap the other calls;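 further: 0% = median of the plate's neutral control wells and 100% = double that signal; a rise in the Bmi1 reporter signal indicates esBAF inhibition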
MITF TRPM1 inh – inhibitors of MITF-driven TRPM1 promoter in melanoma cells; SK-MEL-5 TRPM1 promoter luciferase, 24 h; inhibition, % at 12.5 µM; 330,000 tested, 0.83% active;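 active means mean inhibition across replicates of 60% or more, whatever share of single replicates reaches that level; inconclusive means some that reach 60%, reason not given; inactive means mean inhibition across replicates below 60%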
MITF act – increases MITF-driven TRPM1 promoter luciferase signal; 300,000 tested, 0.75% active; activation, % at 12.5 µM; SK-MEL-5 TRPM1-promoter luciferase, 24 h; % of positive control, neutral wells = 0;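 active means mean activation of at least 80% with every replicate also reaching 80%; inconclusive means mean reaches 80% but some replicate falls short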;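 further: 0% = neutral control wells and 100% = parthenolide positive control wells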
Wnt act – activators of Wnt/beta-catenin signaling; Wnt/beta-catenin reporter cell assay, activator, plate reader; activation, % at 9.35 µM; 300,000 tested, 1.2% active; AID 743398; in the data active means activation above about 30%, passing the limit was not always enough; inconclusive means no clear call, values can overlap the other calls;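 further: 0% = neutral control wells and 100% = positive control wells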
Active calls of the source: *; ? = inconclusive; . = no result given; ! = not active in a repeat.

SMILES	EWS-Fli block	PAX8 inh HTS	esBAF inh	MITF TRPM1 inh	MITF act	Wnt act
C[C@@H]1CCCCO[C@@H](CN(C)C(=O)NC2CCCCC2)[C@H](C)CN([C@@H](C)CO)C(=O)c2cc(NS(=O)(=O)c3cn(C)cn3)ccc2O1	2	-8	7	.	.	.
Cn1c(SCc2ccccc2F)nnc1-c1ccccn1	-52	-123	27	-56	54	56*
C[C@H](O)C#Cc1ccc2c(c1)O[C@@H](CN(C)Cc1ccccc1)[C@H](C)CN([C@@H](C)CO)S2(=O)=O	5	.	-3	.	.	.
Cc1ccc(-c2csc(NC(=O)CSC3=NCCS3)n2)cc1	.	-130	45*	-38	.	22
Cc1cc(C)n2nc(SCc3nnc(SCc4ccccc4C)s3)nc2n1	1	.	83*	-13	8	-2
COc1ccccc1CNC(=O)C[C@@H]1C=C[C@H](NC(=O)CN(C)C)[C@H](CO)O1	.	.	-2	.	.	.
O=C(CN1CCOCC1)N[C@@H]1CC[C@@H](CCNS(=O)(=O)c2ccccc2F)O[C@H]1CO	6	-3	2	.	.	.
Cc1noc(C)c1S(=O)(=O)Nc1cccc2c1O[C@@H](CN(C)Cc1ccc(Cl)c(Cl)c1)[C@@H](C)CN([C@@H](C)CO)C2=O	2	.	-4	.	.	.
Clc1ccccc1CSc1nnc(-c2ccncc2)o1	.	.	49*	-88	.	.
Cc1ccc(CNC(=O)C2CCN(S(=O)(=O)c3c(C)noc3/C=C/c3ccco3)CC2)cc1	27	83*	-3	7	-1	-1
O=C(COc1ccc(F)cc1)N1CCCc2ccccc21	-14	-18	6	4	1	1
O=[N+]([O-])c1ccccc1-c1ccc(C(=S)N2CCCC2)o1	-68	-20	44*	-14	14	12
Cc1cc(-n2c(C)cc(C(=O)CN3C(=O)C(=O)N(C)C3=O)c2C)no1	-3	-3	6	2	-2	-4
Nc1ncnc2c1ncn2C1CCCO1 (stereo not drawn)	-7	-15	4	-11	11	-3
C[C@@H](NC(=O)C[C@@H]1C=C[C@@H](NC(=O)C2CCOCC2)[C@@H](CO)O1)c1ccccc1	-3	-5	0	.	.	.
CCc1nnc(NS(=O)(=O)c2ccc(NC(=O)c3ccc(Cl)cc3)cc2)s1	2	-9	.	0	1	3
COc1ccc(C(C)=NNC(=O)c2cccc(S(=O)(=O)N3CCCC3)c2)cc1	2	8	-6	16	-16	-3
C[C@@H](NC(=O)C[C@@H]1CC[C@@H]2[C@H](COC[C@H](O)CN2C)O1)c1ccccc1	-4	8	6	.	.	.
O=c1cc(-c2ccccc2)oc2ccc(Br)cc12	-6	-194	15	-47	47	?
Oc1ccc(N=Nc2ccccc2C(F)(F)F)c2cccnc12	3	92*	-64	73*	-73	-9
COc1ccc(-c2ccc(C3[C@H]4CNC[C@@H]3N4C(=O)Nc3cccc(OC)c3)cc2)cc1 (stereo partly drawn)	59*!	0	.	.	.	.
Cc1c(Cl)cccc1Nc1nc(N)nc(CSc2ncccn2)n1	.	-103	52*	0	1	3
C[C@@H]1CCCCO[C@H](CN(C)Cc2ccccc2)[C@H](C)CN([C@H](C)CO)C(=O)c2cc(NS(=O)(=O)c3ccccc3)ccc2O1	-7	-8	8	.	.	.
COc1ccc(C(=O)c2ccc(Cl)c([N+](=O)[O-])c2)cc1	48	108*	.	64*	-62	-27
O=C1/C(=C/Nc2ccc3c(c2)OCO3)CCc2ccccc21	.	.	.	15	-14	.
SMILES	EWS-Fli block	PAX8 inh HTS	esBAF inh	MITF TRPM1 inh	MITF act	Wnt act
Cc1ccc2c(c1)N=C(c1ccc(Cl)cc1)CO2	.	.	49*	-69	72	11
CCOC(=O)c1c2c(n(Cc3ccccc3)c1C)C(=O)C(=O)c1ccccc1-2	69*	125*	.	.	-103	-6
COc1ccc(C(=O)CC(=O)c2ccccc2O)cc1OC	-85	-52	57*	-64	67	-1
C[C@@H]1CN([C@H](C)CO)C(=O)c2cc(NC(=O)Nc3ccc(F)cc3)ccc2O[C@@H]1CN(C)S(=O)(=O)c1cn(C)cn1	-3	-61	-12	.	.	.
C[C@@H]1CN([C@@H](C)CO)C(=O)c2cc(NS(=O)(=O)c3ccccc3)ccc2O[C@@H](C)CCCCO[C@@H]1CN(C)C(=O)Nc1cccc2ccccc12	12	-1	0	.	.	.
Cc1cccc(-n2cnc(C(=O)O)c2)n1	-8	13	1	-9	11	-10
Cc1c(C(=O)Nc2ccccc2F)sc2ncn(CC(=O)N3CCOCC3)c(=O)c12	.	-9	42*	-1	1	-2
C/C(=N\NC(=O)c1ccc2ccccc2c1)c1cccs1	-50	-176	5	-41	38	41*

Screening results (PubChem)
